Assay results as given in the supplement of paper PMC9262897, “Low-cost anti-mycobacterial drug discovery using engineered E. coli” (Nature Communications, 2022).
Where a name gives a salt, the structure may show the parent alone. ± gives the standard deviation of the averaged measurements.

Tests used:
Experiment in all cases: growth (OD600 after 10 h); higher = more growth (less inhibition)
[1] = tested on: E. coli TESEC Alr+ wild-type control; conditions: compound 0.1 mM; raw OD600 reference: median of DMSO wells 0.241, cell-free background 0.041
Protocol: (§1)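 TESEC Mtb Alr E. coli, or the Alr+ wild-type control, in 384-well plates with Prestwick library compounds at 0.1 mM and 1% DMSO, across arabinose induction levels of 1E3 to 1E7 nM. Growth is read as OD600 after 10 h at 37 °C in triplicate biological replicates.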

[2] = tested on: E. coli TESEC Mtb Alr; conditions: compound 0.1 mM
Protocol: as §1

[3] = tested on: E. coli TESEC Mtb Asd; conditions: compound 0.1 mM
Protocol: (§2)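 TESEC E. coli strains in which the native enzyme is deleted and replaced by arabinose-inducible Mtb Asd, DapB, CysH or TrpD, each grown in its selective medium. Strains were screened against the Prestwick library at 0.1 mM and 1% DMSO in 384-well format at low and high arabinose induction. Growth is read as OD600 after 10 h in triplicate.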

[4] = tested on: E. coli TESEC Mtb DapB; conditions: compound 0.1 mM
Protocol: as §2

[5] = tested on: E. coli TESEC Alr+ wild-type control; conditions: compound 0.1 mM; raw OD600 reference: median of DMSO wells 0.49, cell-free background 0.052
Protocol: (§3)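 TESEC Mtb Alr E. coli (ΔaraC ΔtolC ΔentC Δalr ΔdadX, arabinose-inducible Mtb Alr) or the Alr+ wild-type control strain, grown in defined M9-fructose medium without D-alanine in 96-well plates with Prestwick library compounds at 0.1 mM and 1% DMSO. Low Alr induction is 0.1 µM arabinose and high induction is 10 mM arabinose.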

[6] = tested on: E. coli TESEC Mtb Alr; conditions: compound 0.1 mM; remark: listed apart in the source
Protocol: as §3

[7] = arabinose 1000 nM, raw OD600 reference: median of DMSO wells 0.294, cell-free background 0.041
[8] = arabinose 10000 nM, raw OD600 reference: median of DMSO wells 0.264, cell-free background 0.041
[9] = arabinose 100000 nM, raw OD600 reference: median of DMSO wells 0.201, cell-free background 0.041
[10] = arabinose 1000000 nM, raw OD600 reference: median of DMSO wells 0.193, cell-free background 0.041
[11] = arabinose 10000000 nM, raw OD600 reference: median of DMSO wells 0.146, cell-free background 0.041
[12] = arabinose induction (level): High, raw OD600 reference: median of DMSO wells 0.331, cell-free background 0.041
[13] = arabinose induction (level): Low, raw OD600 reference: median of DMSO wells 0.417, cell-free background 0.041
[14] = arabinose induction (level): High, raw OD600 reference: median of DMSO wells […], cell-free background 0.041
[15] = arabinose induction (level): Low, raw OD600 reference: median of DMSO wells 0.227, cell-free background 0.041
[16] = arabinose 100 nM, raw OD600 reference: median of DMSO wells 0.413, cell-free background 0.052
[17] = arabinose 10000000 nM, raw OD600 reference: median of DMSO wells […], cell-free background 0.052

Row | SMILES | growth [1] | growth [2, 7] | growth [2, 8] | growth [2, 9] | growth [2, 10] | growth [2, 11] | growth [3, 12] | growth [3, 13] | growth [4, 14] | growth [4, 15] | growth [5] | growth [6, 16] | growth [6, 17]
1 | CS(=O)(=O)Nc1ccc([N+](=O)[O-])cc1Oc1ccccc1 [Nimesulide] | 0.1929 ± 0.00095 | 0.206 ± 0.0095 | 0.247 ± 0.0073 | 0.149 ± 0.0051 | 0.137 ± 0.0025 | 0.139 ± 0.0087 | 0.272 ± 0.088 | 0.329 ± 0.056 | 0.201 ± 0.0065 | 0.248 ± 0.091 | 0.3996 ± 0.002 | 0.359 ± 0.026 | 0.286 ± 0.01
2 | COc1ccc2[nH]c([S+]([O-])Cc3ncc(C)c(OC)c3C)nc2n1 (stereo unspecified) [Tenatoprazole] | 0.202 ± 0.008 | 0.192 ± 0.0066 | 0.227 ± 0.012 | 0.128 ± 0.0093 | 0.0829 ± 0.0019 | 0.134 ± 0.0048 | 0.388 ± 0.031 | 0.379 ± 0.065 | 0.184 ± 0.0083 | 0.201 ± 0.017 | 0.35 ± 0.01 | 0.397 ± 0.013 | 0.196 ± 0.035
3 | C[N+]1(C)CCC(OC(=O)C(O)(c2ccccc2)C2CCCC2)C1 (stereo unspecified) [Glycopyrrolate] | 0.223 ± 0.0096 | 0.301 ± 0.0095 | 0.267 ± 0.0065 | 0.185 ± 0.021 | 0.1866 ± 0.001 | 0.138 ± 0.0078 | 0.337 ± 0.055 | 0.425 ± 0.04 | 0.194 ± 0.025 | 0.196 ± 0.011 | 0.575 ± 0.12 | 0.408 ± 0.0092 | 0.335 ± 0.014
4 | O=C(CCCCC(=O)Nc1c(I)cc(I)c(C(=O)O)c1I)Nc1c(I)cc(I)c(C(=O)O)c1I [Iodipamide] | 0.249 ± 0.012 | 0.298 ± 0.0095 | 0.245 ± 0.0068 | 0.191 ± 0.0062 | 0.17 ± 0.0029 | 0.143 ± 0.0046 | 0.436 ± 0.022 | 0.452 ± 0.049 | 0.213 ± 0.0095 | 0.239 ± 0.03 | 0.527 ± 0.092 | 0.407 ± 0.013 | 0.346 ± 0.014
5 | CC(=O)c1ccc(S(=O)(=O)NC(=O)NC2CCCCC2)cc1 [Acetohexamide] | 0.253 ± 0.0047 | 0.284 ± 0.0099 | 0.242 ± 0.0032 | 0.191 ± 0.024 | 0.162 ± 0.0024 | 0.156 ± 0.0038 | 0.268 ± 0.082 | 0.455 ± 0.029 | 0.19 ± 0.0083 | 0.232 ± 0.024 | 0.526 ± 0.01 | 0.405 ± 0.0044 | 0.316 ± 0.0099
6 | CN1[C@@H]2CC[C@H]1C[C@@H](OC(=O)c1c[nH]c3ccccc13)C2 [Tropisetron HCl] | 0.224 ± 0.0054 | 0.294 ± 0.0064 | 0.273 ± 0.0034 | 0.216 ± 0.036 | 0.177 ± 0.0038 | 0.158 ± 0.0026 | 0.305 ± 0.044 | 0.319 ± 0.034 | 0.219 ± 0.02 | 0.264 ± 0.05 | 0.53 ± 0.08 | 0.402 ± 0.012 | 0.359 ± 0.0044
7 | Cc1c(NC(C)C)c(=O)n(-c2ccccc2)n1C [Isopyrin hydrochloride] | 0.2426 ± 0.0023 | 0.304 ± 0.017 | 0.265 ± 0.004 | 0.229 ± 0.0067 | 0.211 ± 0.0094 | 0.141 ± 0.0042 | 0.29 ± 0.04 | 0.429 ± 0.036 | 0.218 ± 0.019 | 0.268 ± 0.032 | 0.44 ± 0.036 | 0.393 ± 0.0061 | 0.351 ± 0.016
